Test results from PubChem BioAssay (EPA / NIEHS).
Activity calls are given as the source filed them. How the source made its calls: active means hit-call score of the fitted dose curve at least 0.9, where 1 is the maximum; inactive means score below 0.9.

Columns and labels:
Conditions in all cases: mRNA level, 48 h; actives raise or lower the signal
CYP2E1 (gene 1571) = assay: LTEA_HepaRG_CYP2E1: Life Technologies and Expression Analysis (LTEA) Assay for CYP2E1 using HepaRG (AID 2283485)
In short: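 HepaRG cells, plated 48 h, then exposed 48 h in serum-free induction medium to eight half-log concentrations from 100 uM in 0.5% DMSO, duplicate. CYP2E1 mRNA by qRT-PCR, normalized to ACTB/GAPDH/POLR2A; bidirectional fit versus DMSO.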

CYP4A11 (gene 1579) = assay: LTEA_HepaRG_CYP4A11: Life Technologies and Expression Analysis (LTEA) Assay for CYP4A11 using HepaRG (AID 2283486)
In short: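 Readout is CYP4A11 transcript level by qRT-PCR, normalized to three housekeeping genes and fitted bidirectionally against 0.5% DMSO. Human HepaRG cells were treated 48 h, in duplicate, with an 8-point half-log series topping at 100 uM.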

[1] = read-out: Cytochrome P450 3A4 (Homo sapiens) (UniProt P08684); assay: LTEA_HepaRG_CYP3A4: Life Technologies and Expression Analysis (LTEA) Assay for CYP3A4 using HepaRG (AID 2283487)
In short: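 CYP3A4 transcript measured by TaqMan qRT-PCR and normalized to three housekeeping genes after 48 h chemical exposure of human HepaRG cells. Top concentration 100 uM, half-log steps, 0.5% DMSO vehicle; gain or loss fitted against DMSO baseline.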

[2] = read-out: DNA damage-inducible transcript 3 (DDIT3), DDIT3 (gene 1649); assay: LTEA_HepaRG_DDIT3: Life Technologies and Expression Analysis (LTEA) Assay for DNA damage-inducible transcript 3 (DDIT3) using HepaRG (AID 2283488)
In short: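 HepaRG cells, 48 h after plating, exposed 48 h in serum-free induction medium to 8 half-log concentrations up to 100 uM in 0.5% DMSO, in duplicate. DDIT3 mRNA measured by TaqMan qRT-PCR, normalized to ACTB, GAPDH and POLR2A. Fitted bidirectionally against DMSO.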

[3] = read-out: Pro-epidermal growth factor (Homo sapiens) (UniProt P01133); assay: LTEA_HepaRG_EGF: Life Technologies and Expression Analysis (LTEA) Assay for Epidermal growth factor (EGF) using HepaRG (AID 2283489)
In short: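 EGF transcript measured by Fluidigm TaqMan qRT-PCR with three housekeeping genes for normalization, 48 h after dosing HepaRG cultures in duplicate (top 100 uM, half-log steps, 0.5% DMSO vehicle). Gain or loss relative to DMSO fitted.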

[4] = read-out: Ezrin (EZR), EZR (gene 7430); assay: LTEA_HepaRG_EZR: Life Technologies and Expression Analysis (LTEA) Assay for Ezrin (EZR) using HepaRG (AID 2283491)
In short: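 HepaRG, 48 h chemical exposure, 8-pt half-log series from 100 uM, 0.5% DMSO vehicle, duplicates. Read-out: EZR mRNA by TaqMan qRT-PCR (Fluidigm array), housekeeping-normalized; bidirectional curve fit vs DMSO baseline.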

[5] = read-out: Cytochrome P450 3A7 (Homo sapiens) (UniProt P24462); assay: LTEA_HepaRG_CYP3A7: Life Technologies and Expression Analysis (LTEA) Assay for CYP3A7 using HepaRG (AID 2283492)
In short: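 CYP3A7 transcript measured by qRT-PCR (ACTB, GAPDH, POLR2A normalization) after 48 h chemical exposure of HepaRG cells in duplicate. Eight half-log concentrations, maximum 100 uM, 0.5% DMSO vehicle; bidirectional curve fitting against DMSO baseline.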

CYP3A5 (gene 1577) = assay: LTEA_HepaRG_CYP3A5: Life Technologies and Expression Analysis (LTEA) Assay for CYP3A5 using HepaRG (AID 2283493)
In short: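 HepaRG cells, plated 48 h then in serum-free induction medium, dosed in duplicate for 48 h with eight half-log concentrations up to 100 uM in 0.5% DMSO. Gene mRNA by Fluidigm TaqMan qRT-PCR, normalized to ACTB, GAPDH, POLR2A.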

[6] = read-out: Fatty Acid-Binding Protein 1 (FABP1), FABP1 (gene 2168); assay: LTEA_HepaRG_FABP1: Life Technologies and Expression Analysis (LTEA) Assay for Fatty Acid-Binding Protein 1 (FABP1) using HepaRG (AID 2283494)
In short: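 HepaRG, 48 h post-plating switched to serum-free induction medium, then dosed 48 h (duplicate, 8 pts, ≤100 uM, 0.5% DMSO). RNA → Fluidigm TaqMan qRT-PCR, FABP1 normed to ACTB/GAPDH/POLR2A. Bidirectional curve fit vs DMSO.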

[7] = read-out: Early growth response protein 1 (EGR1) transcription factor, EGR1 (gene 1958); assay: LTEA_HepaRG_EGR1: Life Technologies and Expression Analysis (LTEA) Assay for Early growth response protein 1 (EGR1) transcription factor using HepaRG (AID 2283490)
In short: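 Read-out is EGR1 mRNA level by qRT-PCR, normalized to three housekeeping genes and analysed for gain or loss of signal against 0.5% DMSO. Source cells: human HepaRG, treated 48 h at up to 100 uM in half-log dilutions.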

Measured: AC50

Cytochrome P450 3A4 (Homo sapiens), sequence (P08684 whole entry, looked up): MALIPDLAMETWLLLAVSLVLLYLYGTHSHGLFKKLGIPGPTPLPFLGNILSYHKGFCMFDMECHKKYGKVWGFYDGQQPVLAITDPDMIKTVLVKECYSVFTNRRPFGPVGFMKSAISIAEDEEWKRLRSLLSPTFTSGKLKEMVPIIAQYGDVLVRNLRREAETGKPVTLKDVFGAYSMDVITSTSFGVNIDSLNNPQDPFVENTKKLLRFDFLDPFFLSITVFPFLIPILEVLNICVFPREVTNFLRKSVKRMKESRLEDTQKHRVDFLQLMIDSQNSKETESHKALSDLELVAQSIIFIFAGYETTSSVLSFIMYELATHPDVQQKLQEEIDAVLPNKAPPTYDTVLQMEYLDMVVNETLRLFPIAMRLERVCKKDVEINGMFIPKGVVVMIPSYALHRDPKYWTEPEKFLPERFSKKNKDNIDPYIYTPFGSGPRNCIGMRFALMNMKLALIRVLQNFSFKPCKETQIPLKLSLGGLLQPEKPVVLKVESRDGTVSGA
Cytochrome P450 3A7 (Homo sapiens), sequence (P24462 whole entry, looked up): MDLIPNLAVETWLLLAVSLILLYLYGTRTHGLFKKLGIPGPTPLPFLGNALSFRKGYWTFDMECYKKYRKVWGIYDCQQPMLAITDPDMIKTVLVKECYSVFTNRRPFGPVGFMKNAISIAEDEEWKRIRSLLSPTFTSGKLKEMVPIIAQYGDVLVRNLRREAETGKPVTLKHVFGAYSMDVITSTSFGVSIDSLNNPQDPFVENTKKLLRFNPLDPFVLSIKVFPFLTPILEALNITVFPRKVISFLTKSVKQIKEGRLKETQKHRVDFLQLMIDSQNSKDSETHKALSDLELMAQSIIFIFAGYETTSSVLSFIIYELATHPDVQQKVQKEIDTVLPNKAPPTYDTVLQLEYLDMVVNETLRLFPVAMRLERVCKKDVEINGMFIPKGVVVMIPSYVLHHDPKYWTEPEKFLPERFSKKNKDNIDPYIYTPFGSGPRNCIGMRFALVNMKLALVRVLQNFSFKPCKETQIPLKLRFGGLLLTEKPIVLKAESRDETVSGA

CN1C(=O)CC[C@H]1c1cccnc1
inactive: CYP2E1 (gene 1571) | CYP4A11 (gene 1579) | [1] | [2] | [3] | [4] | [5] | CYP3A5 (gene 1577) | [6]

OCCO
inactive: CYP2E1 (gene 1571) | CYP4A11 (gene 1579) | [1] | [2] | [7] | [4] | [5] | CYP3A5 (gene 1577) | [6]

O=C1O[C@H]([C@@H](O)CO)C(O)=C1O
inactive: CYP2E1 (gene 1571) | CYP4A11 (gene 1579) | [1] | [2] | [7] | [4] | [5] | CYP3A5 (gene 1577) | [6]

OC12N=C(c3ccccc3)SC1Cc1cc(Cl)ccc12 (stereo not given)
inactive: [3] | [7] | [4]
active: CYP2E1 (gene 1571) 16 µM | CYP4A11 (gene 1579) 49 µM | [1] 81.3 µM | [2] 2.33 µM | [5] 59 µM | CYP3A5 (gene 1577) 8.12 µM | [6] 34.4 µM

COCC(C)OCC(C)OCC(C)O (stereo not given)
inactive: CYP4A11 (gene 1579) | [1] | [2] | [7] | [4] | [5] | CYP3A5 (gene 1577) | [6]
active: CYP2E1 (gene 1571) 50 µM

CCCCCCCCCCCCO
inactive: CYP2E1 (gene 1571) | CYP4A11 (gene 1579) | [1] | [2] | [3] | [7] | [4] | [5] | CYP3A5 (gene 1577) | [6]

CC[C@@H]1C[C@H](N(Cc2cc(C(F)(F)F)cc(C(F)(F)F)c2)C(C)=O)c2cc(C(F)(F)F)ccc2N1C(=O)OC(C)C
inactive: [2] | [3] | [7] | [4] | CYP3A5 (gene 1577)
active: CYP2E1 (gene 1571) 3.17 µM | CYP4A11 (gene 1579) 15.6 µM | [1] 0.29 µM | [5] 0.435 µM | [6] 4.3 µM

Cc1ncc(CO)c(CO)c1O
inactive: CYP2E1 (gene 1571) | CYP4A11 (gene 1579) | [1] | [2] | [3] | [4] | [5] | CYP3A5 (gene 1577) | [6]

O=c1c(-c2ccc(O)cc2)coc2cc(O)cc(O)c12
inactive: CYP2E1 (gene 1571) | CYP4A11 (gene 1579) | [1] | [2] | [3] | [7] | [4] | [5] | CYP3A5 (gene 1577) | [6]

CCCCCCCCOc1ccc(C(=O)c2ccccc2)c(O)c1
inactive: CYP2E1 (gene 1571) | CYP4A11 (gene 1579) | [1] | [2] | [7] | [4] | [5] | CYP3A5 (gene 1577) | [6]

CCN(Cc1cccnc1)C(=O)c1cccc(Cl)c1[C@]1(C)C(=O)N(Cc2ccc(OC)cc2OC)c2ccc(Cl)cc21
active: CYP2E1 (gene 1571) 16.1 µM | CYP4A11 (gene 1579) 16.7 µM | [1] 25.9 µM | [2] 11.5 µM | [5] 24.1 µM | [6] 22.3 µM
inactive: [7] | [4] | CYP3A5 (gene 1577)

CCCCCCCCCC(=O)O
inactive: CYP2E1 (gene 1571) | CYP4A11 (gene 1579) | [1] | [2] | [3] | [7] | [4] | [5] | CYP3A5 (gene 1577) | [6]

CC(O)CC(C)(C)O (stereo not given)
inactive: CYP2E1 (gene 1571) | CYP4A11 (gene 1579) | [1] | [2] | [3] | [7] | [4] | [5] | CYP3A5 (gene 1577) | [6]

CCCCCCCCOC(=O)c1cc(O)c(O)c(O)c1
inactive: CYP2E1 (gene 1571) | CYP4A11 (gene 1579) | [1] | [2] | [3] | [4] | [5] | CYP3A5 (gene 1577) | [6]

Cc1cc(F)ccc1-c1cc(N2CC[C@@H](O)[C@H]2CO)ncc1N(C)C(=O)C(C)(C)c1cc(C(F)(F)F)cc(C(F)(F)F)c1
inactive: [5] | CYP3A5 (gene 1577)
active: CYP2E1 (gene 1571) 10.3 µM | CYP4A11 (gene 1579) 15.7 µM | [1] 0.588 µM | [2] 71.1 µM | [3] 5.44 µM | [7] 61.2 µM | [4] 20.8 µM | [6] 13.9 µM

O=c1[nH]sc2ccccc12
inactive: CYP2E1 (gene 1571) | CYP4A11 (gene 1579) | [1] | [2] | [3] | [4] | [5] | CYP3A5 (gene 1577) | [6]

CC[C@H](NC(=O)c1cc(F)ccc1NS(=O)(=O)c1cccc2cccnc12)c1ccccc1
inactive: [7] | [4] | [5] | CYP3A5 (gene 1577)
active: CYP2E1 (gene 1571) 22.3 µM | CYP4A11 (gene 1579) 22.4 µM | [1] 0.957 µM | [2] 47.8 µM | [3] 11.5 µM | [6] 32.3 µM

O=C=NCCCCCCN=C=O
inactive: CYP2E1 (gene 1571) | CYP4A11 (gene 1579) | [1] | [2] | [3] | [7] | [4] | [5] | CYP3A5 (gene 1577) | [6]

Oc1ccccc1
inactive: CYP2E1 (gene 1571) | CYP4A11 (gene 1579) | [1] | [2] | [3] | [4] | [5] | CYP3A5 (gene 1577) | [6]
